From PubChem BioAssay
IL1B secr inh: inhibitors of inflammasome signaling (IL-1 beta secretion); THP-1 LPS/ATP IL-1B secretion, AlphaLISA, 16 h; stronger effect = lower value; activity change, % at 57.5 µM; 360,000 compounds, 4.7% hits; AID 743279; in the data active = activity change below about -50%; inconclusive = mostly about -30% to -49%
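THP-1 cells pretreated 1 hr with compounds (up to 57.5 uM final), then stimulated with LPS (250 ng/mL final) plus ATP (1.25 mM final); secreted IL-1B measured by AlphaLISA after 16 hr, decreased signal indicating inhibition.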
HepG2 tox: counter-screen for TGF-b inhibitors: cytotoxicity in HepG2 cells; HepG2 CAGA-GFP viability, ATP luminescence, 18 h; Potency, µM (top dose mostly 46.1 µM), usual class: cytotoxic; 410,000 compounds, 0.76% hits; AID 588856
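HepG2 CAGA-GFP cells (1000/well, DMEM with 1% FBS) received compound, then TGF-beta at 500 pg/mL final, and were incubated 18 hours at 37 degrees C. Viability was read by CellTiter-Glo luminescence. Media-only wells were set as complete cell-killing and DMSO as no toxicity.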
TDP1 cell noCPT: qHTS for Inhibitors of human tyrosyl-DNA phosphodiesterase 1 (TDP1): qHTS in cells in absence of CPT | 420,000 compounds, 15% hits | Potency, µM (doses to about 46.2 µM), hits mostly inhibitors | AID 686978, 2013 | DT40 Tdp1-/- hTDP1 cells, no CPT, ATP luminescence, 48 h; also: nearly all actives have a fitted effect of over 55% in size
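A cellular qHTS used chicken DT40 cells lacking endogenous Tdp1 but carrying stably transfected human TDP1. Compounds were applied without camptothecin, and cell growth kinetics were judged by ATP-dependent luminescence after ≥48 hr.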
TGFb inhibitor: TGF-b pathway inhibition; Potency, µM (titrated, usually from 46.1 µM), hits mostly inhibitors; 410,000 compounds, 1.2% hits; AID 588855; HepG2 CAGA-GFP TGF-b/SMAD3 reporter, GFP fluorescence, 18 h; TGF-beta stimulated, 500 pg/mL final; also: nearly all actives have a fitted effect of over 65% in size
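Inhibition was scored as loss of TGF-beta-induced (500 pg/mL final, 18 hours, 37 degrees C) GFP in HEPG2 cells carrying a CAGA-GFP reporter, in DMEM with 1% FBS. Well GFP was summed per cell; Activity was normalised to unstimulated and stimulated DMSO wells, then concentration-response fitting.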
DT40 TDP1 CPT: growth inhibition of DT40 Tdp1-/-;hTDP1 cells with camptothecin (screen for TDP1 inhibitors) | 420,000 compounds, 12% hits | chicken DT40 Tdp1-/-;hTDP1 cells + 20 nM CPT, ATP luminescence, 48 h | Potency, µM (top dose mostly 46.2 µM), hits mostly inhibitors; also: nearly all actives have a fitted effect of over 55% in size
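Chicken DT40 Tdp1-/- cells complemented with human TDP1, 400 cells/well, exposed to compounds plus 20 nM camptothecin for at least 48 h at 37 C; viability read as ATP content by CellTiter-Glo luminescence.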
TDP1 block: TDP1 (human) enzyme inhibition; Q9NUW8; recombinant TDP1, AlphaScreen DNA substrate cleavage; Potency, µM (doses to about 130 µM), usual class: inhibitors; 350,000 compounds, 0.28% hits; AID 485290; also: nearly all actives have a fitted effect of over 40% in size
Target sequence (Q9NUW8 whole entry, looked up): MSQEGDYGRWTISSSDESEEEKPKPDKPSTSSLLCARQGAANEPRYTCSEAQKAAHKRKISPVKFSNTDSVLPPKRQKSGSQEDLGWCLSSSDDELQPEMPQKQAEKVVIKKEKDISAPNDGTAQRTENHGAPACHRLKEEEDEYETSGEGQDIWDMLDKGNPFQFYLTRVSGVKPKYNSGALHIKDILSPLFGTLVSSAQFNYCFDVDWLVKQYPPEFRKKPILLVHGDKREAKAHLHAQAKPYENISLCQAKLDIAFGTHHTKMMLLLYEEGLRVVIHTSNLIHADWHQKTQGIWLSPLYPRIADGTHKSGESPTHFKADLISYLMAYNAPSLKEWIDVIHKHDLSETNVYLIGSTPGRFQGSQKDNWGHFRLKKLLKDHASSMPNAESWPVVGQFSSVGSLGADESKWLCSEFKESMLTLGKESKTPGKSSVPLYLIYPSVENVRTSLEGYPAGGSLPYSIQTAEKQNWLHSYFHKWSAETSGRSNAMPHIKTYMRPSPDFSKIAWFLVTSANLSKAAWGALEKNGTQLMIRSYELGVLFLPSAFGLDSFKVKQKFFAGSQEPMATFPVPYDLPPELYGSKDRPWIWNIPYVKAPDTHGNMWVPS
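Tdp1 1 nM final; 15 min RT w/ cpd; substrate 15 nM, 5 min; beads 10 ug/ml, 10 min; AlphaScreen read. Neg ctrl: no enzyme.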
Numbers stand for hits; – = inactive; ? = inconclusive; · = no result given; [ ] = dose if it differs, or a comment. In the library only some 19% were active in any assay of this set; here they are far more common. Unless noted, calls follow the shape of the dose curve; as a rule, active = well fitted curve in the direction sought with a large enough effect; inconclusive = small, poorly fitted or top-dose-only effect, or another doubt; inactive = no such curve, though single readings can be large; an effect the other way counts as inactive or inconclusive.

SMILES	IL1B secr inh	HepG2 tox	TDP1 cell noCPT	TGFb inhibitor	DT40 TDP1 CPT	TDP1 block
CC(C)(C)OC(=O)N(CCc1ccccc1)Cc1ccccc1OCc1cccc(NC(=O)C2CCCC2)c1	–	–	?	–	20.6µM	·
O=c1c2ccccc2nc(-c2ccc(Cl)c(Cl)c2)n1O	–	–	5.17µM	?	6.51µM	–
O=P(Cc1ccccc1)(c1ccccc1)c1ccccc1	–	–	?	?	?	–
O=C1c2oc3ccc(F)cc3c(=O)c2C(c2cccc([N+](=O)[O-])c2)N1CCCN1CCOCC1 (centres undefined)	·	–	–	–	–	–
C=C1C[C@@]23CC4C5[C@@]6(C)C[C@H](O)C[C@@]57C2[C@H](O)[C@@H]1[C@H](O)[C@H]3[C@H]7N4C6	·	·	–[9.04 µM]	·	–[9.04 µM]	–
NC(=O)c1c(/N=C/c2cccnc2)sc2c1CCCC2	–	–	?	–	?	–
CC(O)(c1cccc(F)c1)c1nc(-c2cc(F)cc(F)c2)cs1 (centres undefined)	–	–	?	11µM	2.9µM	·
COc1ccc([N+](=O)[O-])cc1N(CC(=O)N(C)C)S(C)(=O)=O	–	–	–	–	–	–
Cc1cc(Cl)ccc1NC(=S)NCc1ccc(F)cc1	-56	–	?	–	–	–
c1ccc(CNc2ncnc3sc4c(c23)CCCC4)nc1	–	–	23µM	?	16µM	–
COc1ccc(OC)c(S(=O)(=O)NCCc2csc(-c3cccnc3)n2)c1	–	–	–	–	–	·
Cc1ccc(-c2nnc(SCc3ccc(C#N)cc3)n2Cc2ccco2)cc1	–	–	?	?	25.9µM	–
CC(C)(C)c1ccc(OCCOc2ccc(C(C)(C)C)cc2NC=O)c(NC=O)c1	?	–	20.6µM	?	20.6µM	–
O=C(NCc1ccccc1)c1ccc(-c2ccccc2F)o1	–	–	–	–	–	–
COc1ccc(-c2cc(OC(=O)c3ccccc3Cl)c3c(C)oc(C)c3c(=O)c2)cc1OC	·	–	?	?	23µM	–
COc1ccc(N2CCN(C(=O)[C@@H](NC(=O)c3ccccc3Cl)C(C)C)CC2)cc1	–	–	?	–	?	–
CC(=O)Nc1ccc(NC(=O)c2cc(S(=O)(=O)N3CCCCC3)ccc2C)cc1	–	–	–	–	–	–
Cc1ccc(-c2noc(CCC(=O)N(C)c3ccccc3F)n2)cc1	·	–	?	–	?	–
Cc1cc2c(cc1S(=O)(=O)N(CCN(C)C)Cc1ccccc1)OCC(=O)N2	·	–	?	–	13µM	–
CCN(CC)c1ccc(C(=O)NNC(=O)C2CCN(c3ncnc4sc(C)c(C)c34)CC2)cc1	–	–	?	–	?	·
O=C(CCn1ccc2cc(S(=O)(=O)N3CCCC3)ccc21)NCCc1ccccc1	–	–	?	–	?	–
Cc1c(CCNC(=O)Cc2ccccc2)sc2nc(-c3ccc(F)cc3)nn12	·	–	?	?	?	–
COc1ccc(-c2nc3ccc(NS(=O)(=O)c4ccc(Cl)cc4)cc3o2)cc1	·	–	?	?	?	–
Cc1csc(NC(=O)CSc2nnc(NC(=O)COc3ccc(Cl)cc3)s2)n1	–	–	–	–	–	–
CCOC(=O)c1ccccc1N/C=C/C(=O)c1cccs1	–	–	21µM	–	?	–
COc1ccc(-c2cc3nc(C)c(CCC(=O)NC4CCCCC4)c(C)n3n2)c(OC)c1	·	–	?	–	?	–
CCCCCN1C(C(=O)c2ccccc2)=C(NC(=O)c2ccccc2Cl)c2ccccc2S1(=O)=O	·	–	8.2µM	?	?	–
Cc1cccc(C)c1NC(=O)CN1CCN(CC(=O)NCC2(N3CCCCC3)CCCCC2)CC1	–	–	–	–	–	–
